Results on nine sequences are retold here after publication PMC8384837, “Expanding the binding specificity for RNA recognition by a PUF domain”.

Holding throughout (test): yeast three-hybrid, YBZ-1, SC-Leu-His + 0.5 mM 3-AT, 4 days
What all share (conditions): tags: N-Gal4 AD-HA kept; label: inside an RPR1-promoter hybrid RNA with tandem MS2 sites; ssRNA

In one experiment the target is PUM1 PUF domain R4-SRW (Homo sapiens, UniProt Q14671 828-1176, N971S;H972R;Q975W). Summed up: (§1)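 Each repeat of the Pumilio-1 PUF domain was randomized at its three base-contacting residues, and these libraries were co-expressed from a centromeric plasmid with matching RNA elements in strain YBZ-1. After four days on SC-Leu (input) or SC-Leu-His + 0.5 mM 3-AT (selection), the repeat regions were PCR-amplified and Illumina-sequenced. The interaction score compares variant frequency between input and selection as a log change, computed in log2 with a pseudocount of 1 for absent variants.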

Another experiment deals with PUM1 PUF domain R7-KRT (Homo sapiens, UniProt Q14671 828-1176, S1079K;N1080R;E1083T). Summed up:
as §1

Another experiment addresses PUM1 PUF domain R1-KQN (Homo sapiens, UniProt Q14671 828-1176, S863K;R864Q;Q867N). The procedure, abridged:
as §1

The next experiment deals with PUM1 PUF domain R8-KQR (Homo sapiens, UniProt Q14671 828-1176, N1122K;Y1123Q;Q1126R). The procedure, abridged: as §1
In the next experiment the target is PUM1 PUF domain R1-SWK (Homo sapiens, UniProt Q14671 828-1176, R864W;Q867K). The procedure, abridged: as §1
A further experiment deals with PUM1 PUF domain R3-APV (Homo sapiens, UniProt Q14671 828-1176, C935A;R936P;Q939V). The procedure, abridged:
as §1

A further experiment deals with PUM1 PUF domain R5-QRS (Homo sapiens, UniProt Q14671 828-1176, C1007Q;Q1011S). Summed up:
as §1

The target of another experiment is PUM1 PUF domain R4-LGM (Homo sapiens, UniProt Q14671 828-1176, N971L;H972G;Q975M). The procedure, abridged: as §1
Another experiment has as its target T1, PUM1 PUF domain R6-WHG (Homo sapiens, UniProt Q14671 828-1176, N1043W;Y1044H;Q1047G).
T1 sequence: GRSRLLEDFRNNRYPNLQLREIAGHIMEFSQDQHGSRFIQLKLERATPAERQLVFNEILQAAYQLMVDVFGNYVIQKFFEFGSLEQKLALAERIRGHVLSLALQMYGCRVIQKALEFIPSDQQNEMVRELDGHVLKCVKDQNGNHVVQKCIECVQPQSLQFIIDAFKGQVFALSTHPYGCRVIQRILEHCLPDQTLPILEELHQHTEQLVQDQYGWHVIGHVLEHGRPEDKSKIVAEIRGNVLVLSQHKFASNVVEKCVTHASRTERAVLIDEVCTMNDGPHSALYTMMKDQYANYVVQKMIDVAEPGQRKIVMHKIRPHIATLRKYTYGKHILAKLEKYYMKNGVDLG
Summed up:
as §1

The target of another experiment is T2, PUM1 PUF domain R6-RHQ (Homo sapiens, UniProt Q14671 828-1176, N1043R;Y1044H).
T2 sequence: T1 sequence with W216R, G220Q
Summed up:
as §1

Numbering of substitutions follows the chain as printed.

For “GGCUAGAACUAGUGGAUCCCCCGGCGCCCGGCGGCUCGAGCCCGGGUAAGUGUAUAUAGUCUGCAUGCCGCCGGGCGCCAUGCCUGCAGGUCGACUCUAGAAAACAUG”, the binding signal with PUM1 PUF domain R4-SRW was 0.88 log2 enrichment (interaction score).
“GGCUAGAACUAGUGGAUCCCCCGGCGCCCGGCGGCUCGAGCCCGGGUAAGUCUAAAUAGUCUGCAUGCCGCCGGGCGCCAUGCCUGCAGGUCGACUCUAGAAAACAUG”: the binding signal with PUM1 PUF domain R7-KRT is 4.64 log2 enrichment (interaction score).
As to “GGCUAGAACUAGUGGAUCCCCCGGCGCCCGGCGGCUCGAGCCCGGGUAAGUGUAAAUGGUCUGCAUGCCGCCGGGCGCCAUGCCUGCAGGUCGACUCUAGAAAACAUG”, the binding signal with PUM1 PUF domain R1-KQN was 2.83 log2 enrichment (interaction score).
For “GGCUAGAACUAGUGGAUCCCCCGGCGCCCGGCGGCUCGAGCCCGGGUAAGCGUAAAUAGUCUGCAUGCCGCCGGGCGCCAUGCCUGCAGGUCGACUCUAGAAAACAUG”, the binding signal with PUM1 PUF domain R8-KQR is 2.27 log2 enrichment (interaction score).
Regarding “GGCUAGAACUAGUGGAUCCCCCGGCGCCCGGCGGCUCGAGCCCGGGUAAGUGUAAAUCGUCUGCAUGCCGCCGGGCGCCAUGCCUGCAGGUCGACUCUAGAAAACAUG”, in the experiment with PUM1 PUF domain R1-SWK, the binding signal is 2.68 log2 enrichment (interaction score).
Regarding “GGCUAGAACUAGUGGAUCCCCCGGCGCCCGGCGGCUCGAGCCCGGGUAAGUGUAAUUAGUCUGCAUGCCGCCGGGCGCCAUGCCUGCAGGUCGACUCUAGAAAACAUG”, the binding signal with PUM1 PUF domain R3-APV is 1.79 log2 enrichment (interaction score).
As for “GGCUAGAACUAGUGGAUCCCCCGGCGCCCGGCGGCUCGAGCCCGGGUAAGUUUAAAUAGUCUGCAUGCCGCCGGGCGCCAUGCCUGCAGGUCGACUCUAGAAAACAUG”, in the experiment with PUM1 PUF domain R7-KRT, the binding signal was 4.19 log2 enrichment (interaction score).
With “GGCUAGAACUAGUGGAUCCCCCGGCGCCCGGCGGCUCGAGCCCGGGUAAGUGUGAAUAGUCUGCAUGCCGCCGGGCGCCAUGCCUGCAGGUCGACUCUAGAAAACAUG”, in the experiment with PUM1 PUF domain R5-QRS, the binding signal is 3.7 log2 enrichment (interaction score).
For the sequence “GGCUAGAACUAGUGGAUCCCCCGGCGCCCGGCGGCUCGAGCCCGGGUAAGUGUAAAUAGUCUGCAUGCCGCCGGGCGCCAUGCCUGCAGGUCGACUCUAGAAAACAUG”, the binding signal is 3.2 log2 enrichment (interaction score) with PUM1 PUF domain R4-SRW; 1.57 log2 enrichment (interaction score) with PUM1 PUF domain R5-QRS; 3.11 log2 enrichment (interaction score) with PUM1 PUF domain R4-LGM; 3.76 log2 enrichment (interaction score) with PUM1 PUF domain R6-WHG; 5.04 log2 enrichment (interaction score) with PUM1 PUF domain R6-RHQ; 3.39 log2 enrichment (interaction score) in the experiment with PUM1 PUF domain R3-APV.
